# Test results from PMC7819943, “Rice protein-binding microarrays: a tool to detect cis-acting elements near promoter regions in rice”.
# Whole data set: some 35,000 sequences, median “fluorescence intensity (a.u.)” near 10,000, cut for the highest 2% near 52,000. The entries come from a sample that favours the highest values as a whole.
# Biological target: T1, OsWOX13 (Oryza sativa, UniProt Q5QMM3 1-267)
# T1 sequence: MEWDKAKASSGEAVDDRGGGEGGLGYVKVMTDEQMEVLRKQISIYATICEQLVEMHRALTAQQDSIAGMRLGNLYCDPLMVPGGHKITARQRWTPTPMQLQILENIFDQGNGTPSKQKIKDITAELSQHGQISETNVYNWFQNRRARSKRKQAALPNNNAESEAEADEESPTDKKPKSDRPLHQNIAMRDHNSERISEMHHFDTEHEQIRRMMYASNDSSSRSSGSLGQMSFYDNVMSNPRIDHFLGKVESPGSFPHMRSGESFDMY
# Assay: protein-binding microarray (RPBM); PBS, 2% BSA, 51.3 ng/ul salmon testes DNA, 50 uM zinc acetate, 200 nM TF, 25 C, 1 h; high values mean tight binding
# Details: protein: recombinant; tags: N-terminal polyhistidine and DsRed monomer fusion (pET32a); label: CyDye5-dUTP incorporated in the synthesized complementary strand; 3' TTTTT single-stranded linker to array surface; dsDNA, one strand shown
# Method in brief: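 Using Ni–NTA, transcription factors fused N-terminally to polyhistidine and DsRed were purified after expression in E. coli BL21-CodonPlus. These were incubated at 200 nM with a blocked, double-stranded custom Agilent array for 1 h at 25 °C in a buffer containing 50 µM zinc acetate, and the array was washed. The binding signal is per-feature fluorescence intensity (arbitrary units) on an Axon 4000B scanner.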
row,Sequence,binding signal
1,AGTTAACATGATTTATGATAATTTTAATGTAAATGGTATACGGAGTCACCTAGTGCAG,16700 fluorescence intensity (a.u.)
2,GACAAATTTACAGTAGTTTAACTTTAAGCAAAGTCAAAACCGGAGTCACCTAGTGCAG,6260 fluorescence intensity (a.u.)
3,ATGAATAAGCTATTAGATTGACTATAGATAAATTGGAGCTCGGAGTCACCTAGTGCAG,18200 fluorescence intensity (a.u.)
4,CCTTTTAATTGAAAAGCTCCTTATTGGCTTCCCACCTAAGCGGAGTCACCTAGTGCAG,46900 fluorescence intensity (a.u.)
5,ATGATGATGATATACACGCCAAATTGAATTAGAAACTGATCGGAGTCACCTAGTGCAG,6800 fluorescence intensity (a.u.)
6,ATGAGCCTAACCATTTCTAGTGTTACTTACTCCATTTCAGCGGAGTCACCTAGTGCAG,64200 fluorescence intensity (a.u.)
7,ATAAATTAATCCAGGCGTGATCTCCCGGCGCCCGCACGCGCGGAGTCACCTAGTGCAG,7300 fluorescence intensity (a.u.)
8,GCTTAAATTAATATACCTGAACCGGCGAGCATTTAAATTTCGGAGTCACCTAGTGCAG,5370 fluorescence intensity (a.u.)
9,CTTAATTGCGCGCGAATGGAGTAATACTAGTACTAGTATACGGAGTCACCTAGTGCAG,15100 fluorescence intensity (a.u.)
10,TTTTGATTGATAAGTATAACCATGTATAAGCGAAACAATGCGGAGTCACCTAGTGCAG,64500 fluorescence intensity (a.u.)
11,GTGATTGATGCCGCCTGGGTTAGTTCAACTATTGCTGCATCGGAGTCACCTAGTGCAG,55400 fluorescence intensity (a.u.)
12,GAGATTTGTTTGATGTATCAGGGTGTCACGTTGTCATGTTCGGAGTCACCTAGTGCAG,3440 fluorescence intensity (a.u.)
13,TGTATGCGATTTGATTAAACTTTTAAAATGTTGATTATTACGGAGTCACCTAGTGCAG,4680 fluorescence intensity (a.u.)
14,GATGATTTGATTAGATTAGGTTAGGTTTGTTATTCACCTACGGAGTCACCTAGTGCAG,65500 fluorescence intensity (a.u.)
15,TATTACATCGATCATATTGATTGTCGATTAGTACACCTTACGGAGTCACCTAGTGCAG,5790 fluorescence intensity (a.u.)
16,TCTAAATCATTTTAATCATGGTACAGATCTACTGATAATACGGAGTCACCTAGTGCAG,7740 fluorescence intensity (a.u.)
17,ATAAAATGTAAATTATGCTTAAAATGCTTTTAGTGATAAACGGAGTCACCTAGTGCAG,4750 fluorescence intensity (a.u.)
18,AATTTACACTTAATTTGCTATTTGCTATACATGTTTTCTACGGAGTCACCTAGTGCAG,10800 fluorescence intensity (a.u.)
19,CTCCTTACAAATTTTGAAGATAATTTCGTAACACTTGGGGCGGAGTCACCTAGTGCAG,7610 fluorescence intensity (a.u.)
20,GCTCTGATTAATTTCAAACTTCGATTATGGACTAGTCAACCGGAGTCACCTAGTGCAG,53400 fluorescence intensity (a.u.)
21,GATTAATTAATTATTATCCATTGTACACTTCGAAAATTGGCGGAGTCACCTAGTGCAG,60500 fluorescence intensity (a.u.)
22,TAGATTGATCGGACTAACCACCCCATTTTACACCATTTGCCGGAGTCACCTAGTGCAG,20900 fluorescence intensity (a.u.)
23,AAACCTAATTAATCATGCGCAAATGGCTTTCTTGTTTTGCCGGAGTCACCTAGTGCAG,22900 fluorescence intensity (a.u.)
24,GTTCATGCAATAACGTTAATTTGGGACTAGATTAGTATCCCGGAGTCACCTAGTGCAG,7620 fluorescence intensity (a.u.)
25,TGTCTGACTGACTGACTGGCTGCTGCTGCTGCTCATTCCTCGGAGTCACCTAGTGCAG,23800 fluorescence intensity (a.u.)
26,CACCAGTGATCTTATAATTGTAAATTTTGATCCAAGATTCCGGAGTCACCTAGTGCAG,3800 fluorescence intensity (a.u.)
27,AGCCTAATTAATCCGATATTAGTAAATGTTTACTGTAGCACGGAGTCACCTAGTGCAG,15000 fluorescence intensity (a.u.)

row,Sequence,binding signal
1,TCCCAATTAAGTCAATCAGTAATAATAAATAATTATGAACCGGAGTCACCTAGTGCAG,32500 fluorescence intensity (a.u.)
2,GTAATTAGCTAATCAATCTTTTCGGCTGTGCTTAATTAACCGGAGTCACCTAGTGCAG,33500 fluorescence intensity (a.u.)
3,GGCGACAAGACAGATAGACAGAAGCCATTCATATCGAACCCGGAGTCACCTAGTGCAG,5190 fluorescence intensity (a.u.)
4,CTGTACTGATTGTTCACGGGTCGTTTCCGCACTATGGAACCGGAGTCACCTAGTGCAG,27900 fluorescence intensity (a.u.)
5,TATAAATAACTTTGAAGATTGAATCGACATATCATACGATCGGAGTCACCTAGTGCAG,21200 fluorescence intensity (a.u.)
6,AAAATAACTAATTGCACAGATTGTGACTAATTTGCGAGACCGGAGTCACCTAGTGCAG,34900 fluorescence intensity (a.u.)
7,CAAATTTATAATAATTAAAATTTAATTAATTATGTGTTAACGGAGTCACCTAGTGCAG,57700 fluorescence intensity (a.u.)
8,GATCAATCATTTGCTGAGCTCGTGAATTCTGTCTGGTTCACGGAGTCACCTAGTGCAG,24300 fluorescence intensity (a.u.)
9,CAGGTAATGGATTGATTGCAGGGTTGGGATTTGACCAGGTCGGAGTCACCTAGTGCAG,51800 fluorescence intensity (a.u.)
10,TTTTGTAACTGATCGTTATTAGATCGGATTTGTTCATTGTCGGAGTCACCTAGTGCAG,3360 fluorescence intensity (a.u.)
11,TAAGCTAATTTGACCGCTGAAAGTGATGGAAAGCAAGCAACGGAGTCACCTAGTGCAG,4480 fluorescence intensity (a.u.)
12,CTCTTGATTGCGGCGCGACTGCGAGCGAGAGAGCTTCACGCGGAGTCACCTAGTGCAG,20500 fluorescence intensity (a.u.)
13,TTAATTAACGCGATTAATTAGCCGCAAATCTCAATCCAGGCGGAGTCACCTAGTGCAG,53200 fluorescence intensity (a.u.)
14,AGTGACCTCAATTGATCATTCCCTCATCCTTTAGTCAAGCCGGAGTCACCTAGTGCAG,3990 fluorescence intensity (a.u.)
15,ACGAATCTATTGAGCCTAATTAATTCATAATTAGTCTATGCGGAGTCACCTAGTGCAG,14600 fluorescence intensity (a.u.)
16,TTGATAGATTGATCGTTAGTGCTTTTGTCCAATTTGTTCACGGAGTCACCTAGTGCAG,64200 fluorescence intensity (a.u.)
17,ATTCTCTCTTTTGCTCGCTTTGTTCCCTTTTCTTTCTTTTCGGAGTCACCTAGTGCAG,3770 fluorescence intensity (a.u.)
18,ACTACTAAGTTAATTGCATTTTACTTCTCTCTCAATCTCGCGGAGTCACCTAGTGCAG,10000 fluorescence intensity (a.u.)
19,AAATAAATTAATATAACTTATAAAGCAGCTTTTGTATAATCGGAGTCACCTAGTGCAG,13600 fluorescence intensity (a.u.)
20,CTCAAGCTTAATTAAGCTCGTAATCTCATATAACCTCTTTCGGAGTCACCTAGTGCAG,57900 fluorescence intensity (a.u.)
21,CACAATCACGAATTGAAGAAAGTCCTTCATTTCACATCAACGGAGTCACCTAGTGCAG,3660 fluorescence intensity (a.u.)
22,TTAGCGTCTAATTATAGGATTATTTATGATAATATTCGTCCGGAGTCACCTAGTGCAG,5680 fluorescence intensity (a.u.)
23,GTACAAAATTATCTAAAATTAACTACAAAATTATGTACTACGGAGTCACCTAGTGCAG,12800 fluorescence intensity (a.u.)
24,AATAATTTTCTTTTGTCACACTGTTTCTTCTCTAATCTATCGGAGTCACCTAGTGCAG,5890 fluorescence intensity (a.u.)
25,TTATGTAATTATTATTTATTTTATTGTGACTTAATTTATCCGGAGTCACCTAGTGCAG,15500 fluorescence intensity (a.u.)
26,ATTAATTACGCGCTAATCGTTGCTCCGTTTTCCGTGCAAACGGAGTCACCTAGTGCAG,11400 fluorescence intensity (a.u.)
27,AGCTGAAATTAAGAACAGACAGACATGATCACAGATCGAGCGGAGTCACCTAGTGCAG,10100 fluorescence intensity (a.u.)
